High-throughput results (PubChem BioAssay)
Tb PYK inh: T. brucei pyruvate kinase inhibition; Q57TT1; TbPYK enzyme, Kinase-Glo Plus ATP luminescence, 45 min; Potency, µM (titrated, usually from 76.8 µM), for inactives: at the highest dose activity, negative = inhibition, usual class: inhibitors; 0.12% of 410,000 active; note: % is set by controls: 0 for no effect and ±100 for the full control effect; nearly all actives have a fitted effect of over 50% in size
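Luminescent Kinase-Glo Plus end-point after 45 min room-temperature reaction of T. brucei pyruvate kinase started with 130 uM ADP (final). Buffer TEA 50 mM pH 7.2 with KCl, MgCl2, BSA, Tween-20; titration-based qHTS with fitted concentration-effect curves.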
Sm TGR block: inhibitors of Schistosoma mansoni thioredoxin glutathione reductase; Q962Y6; purified TGR, DTNB reduction, TNB absorbance 405 nm; Potency, µM (doses to about 114 µM), for inactives: at the top dose activity change, negative = inhibition, actives largely listed as inhibitors; 3% of 360,000 active; note: % is set by controls: 0 for no effect and ±100 for the full control effect; nearly all actives have a fitted effect of over 60% in size
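TGR 20 nM + NADPH 100 uM (dispensed conc.), cpd preinc 15 min RT; start with NADPH (500 uM addition) then DTNB (15 mM addition). Kinetic TNB absorbance, 405 nm filter. Four-parameter Hill fit across titration.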
AmpC no deterg: AmpC beta-lactamase inhibition without detergent | 0.52% of 330,000 active | Potency, µM (doses to about 57.1 µM), for the others: at the top dose activity change, negative = inhibition, usual class: inhibitors | P00811 | AmpC nitrocefin hydrolysis, absorbance 480 nm, 0.0001% Triton;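 note: plate controls were no compound for no effect and no enzyme for full effect; nearly all actives have a fitted effect of over 20% in size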
Target sequence (P00811 whole entry, looked up): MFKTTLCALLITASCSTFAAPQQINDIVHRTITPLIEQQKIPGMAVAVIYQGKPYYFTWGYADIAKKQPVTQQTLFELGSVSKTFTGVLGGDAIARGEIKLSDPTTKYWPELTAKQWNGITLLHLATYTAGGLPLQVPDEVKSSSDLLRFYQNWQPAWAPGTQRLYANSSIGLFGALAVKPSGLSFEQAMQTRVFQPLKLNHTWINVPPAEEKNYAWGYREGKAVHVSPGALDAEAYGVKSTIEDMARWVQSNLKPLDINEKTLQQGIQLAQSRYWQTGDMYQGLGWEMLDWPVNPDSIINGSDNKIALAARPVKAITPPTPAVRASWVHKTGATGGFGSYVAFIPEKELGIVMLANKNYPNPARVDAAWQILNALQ
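AmpC (5.3 nM in the dispensed reagent) in 20 mM phosphate pH 7.0 with 0.01% (detergent screen) or 0.0001% Triton X-100 was preincubated with compounds for 15 min at room temperature. Nitrocefin was then added from an 800 uM solution, and hydrolysis was followed at 480 nm.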
RE007 growth inh: less growth of the S. pombe RE007 Vpr strain. S. pombe RE007 Vpr strain, BacTiter-Glo ATP luminescence, 24 h. Potency, µM (top dose mostly 92.2 µM), without a hit: top-dose activity change, negative = less growth, most hits filed as inhibitors. 0.21% of 360,000 active. AID 651644; active = well fitted falling curve with a large enough effect; inconclusive = small, poorly fitted or top-dose-only effect; inactive = no such curve, though single readings can be large or run the other way; note: % is set by controls: 0 for no effect and ±100 for the full control effect; nearly all actives have a fitted effect of over 50% in size
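Fission yeast RE007 carrying one integrated HIV-1 vpr copy, seeded at OD 0.01 in PMG+AL medium with 23 nL pinned compound. Grown 24 h at 30 degrees; viability read by BacTiter-Glo luminescence after 5 min.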
AmpC inh detg: AmpC beta-lactamase inhibition with detergent present. P00811. AmpC hydrolysis of nitrocefin, absorbance 480 nm, 0.01% Triton. Potency, µM (highest dose often 114 µM), without a hit: top-dose activity change, negative = inhibition, actives largely listed as inhibitors. 0.041% of 370,000 active;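 note: 0% = no-compound wells and -100% = no-enzyme wells; nearly all actives have a fitted effect of over 25% in size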
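AmpC (5.3 nM in the dispensed reagent) in 20 mM phosphate pH 7.0 with 0.01% (detergent screen) or 0.0001% Triton X-100 was preincubated with compounds for 15 min at room temperature. Nitrocefin was then added from an 800 uM solution, and hydrolysis was followed at 480 nm.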
SARS PLP yeast: blocks SARS-CoV papain-like protease in a yeast assay. AID 485353. Potency, µM (highest dose often 32.9 µM), inactives show top-dose activity, positive = growth rescue, hits mostly activators. S. cerevisiae expressing SARS-CoV PLpro, growth rescue. 0.19% of 330,000 active; calls by dose curve; note: 0% is about no effect; nearly all actives have a fitted effect of over 55% in size
An asterisk follows results filed as active; u = inconclusive; x = not tested or not shown; [ ] = remark or other dose. Shown are actives, neighbours in structure and some others; about 3.3% of the full set was active somewhere. Unless noted, calls come from the whole dose curve; as a rule, active = well fitted curve in the direction sought with a large enough effect; inconclusive = small, poorly fitted or top-dose-only effect, or another doubt; inactive = no such curve, though single readings can be large; an effect the other way counts as inactive or inconclusive. Potency is the fitted concentration of half-maximal effect.

SMILES	Tb PYK inh	Sm TGR block	AmpC no deterg	RE007 growth inh	AmpC inh detg	SARS PLP yeast
C/C(=N\NP(=S)(c1ccccc1)c1ccccc1)c1ccc(O)cc1O	-27%	-3%	16µM*	26%	9%	-2%
Oc1ccc2ccccc2c1N=Nc1ccccn1	-4%	-7%	28%	35µM*	-5%	-22%
Cc1cccc(CS(=O)(=O)Cc2ccc(C(=O)NCCN3CCCCC3C)o2)c1 (stereo not given)	-3%	35µM*	4%	-9%	u	4%
CCOc1ccc(-c2nnc(SCC(=O)Nc3cc(C)ccc3OC)o2)cc1	-5%	11µM*	x	x	27%	x
C/C(=N/NC(=O)CNC(=O)c1ccccn1)c1cccc([N+](=O)[O-])c1	-2%	20µM*	-24%	11%	-8%	1%
Cc1ccc(-c2cn3c(n2)sc2cc(C(=O)NC4CCCc5ccccc54)ccc23)cc1 (stereo not given)	-8%	11%	x	x	-1%	x
COc1cccc(CN2C(=O)c3ccccc3C2C(=O)NCCc2ccccc2)c1 (stereo not given)	-4%	-4%	x	x	18%	x
O=S(=O)(CCN1CCCCC1)Oc1ccc(Cl)cc1Cl	3%	0.45µM*	0%	-4%	3%	-1%
Cc1ccc(CNC(=O)C2CCN(c3ncnc4c3nc3n4CCCCC3)CC2)cc1	-4%	-1%	x	x	12%	x
CCOC(=O)C1CCCN(C(=O)CCCn2nnnc2CN2CCOCC2)C1 (stereo not given)	2%	40µM*	-8%	16%	-11%	-1%
NC(=O)c1ccsc1NC(=O)CSc1nnc(Nc2ccccc2)s1	-6%	4%	14µM*	-6%	2%	2%
CN(Cc1cnccn1)C(=O)CC1C(=O)NCCN1Cc1ccc(F)cc1Cl (stereo not given)	0%	38%	0%	-7%	-4%	-1%
C#CCOCCOCCOCCNc1nc(N2CCN(C(=O)CCCCCCCCCCNC(=O)[C@H](CO)n3cc(CCCCCN)nn3)CC2)nc(N2CCN(C(=O)CCCCCCCCCCNC(=O)[C@H](CCCN=C(N)N)n3cc(C[C@@H](C)CC)nn3)CC2)n1	x	45µM*	269%	x	4%	3%
CC(=O)Nc1ccc(NS(=O)(=O)c2c(C(=O)N3CCCCCC3)c(C)n(C)c2C)cc1	0%	1%	x	x	18%	x
COc1cccc(CNC(=O)C2CCN(C(=O)N3CCOc4ccc(Cl)cc43)CC2)c1OC	0%	-17%	x	x	-6%	x
COc1cccc2c1Oc1ncccc1N(C(=O)CCC(=O)NCc1ccc(N(C)C)cc1)C2	-13%	u	x	x	3%	x
Cc1sc2nc(CN3CCCC3)nc(N3CCN(S(=O)(=O)c4cccs4)CC3)c2c1C	6%	4%	111%	9%	u	0%
CN1C(=O)CC(c2ccccc2)Nc2ccccc21 (stereo not given)	3%	-3%	-3%	-1%	5%	-2%
CCC(=O)NC(c1ccco1)c1cc(Br)c2cccnc2c1O (stereo not given)	-3%	35µM*	-1%	x	u	2%
CC(=O)N1CCCc2cc(S(=O)(=O)N3CCC(C(=O)NCc4ccccc4Cl)CC3)ccc21	2%	3%	x	x	6%	x
NCCc1ccc(O)c(O)c1	-8%	14µM*	0%	11%[18.4 µM]	-10%	1%
O=C1C(Cl)=C(NCc2ccco2)C(=O)c2ccccc21	-8%	x	x	20µM*	x	x
Cc1nc2nncn2c(N2CCN(c3ccccc3)CC2)c1C	4%	23%	x	x	21%	x
N#CC1=C(N2CCOCC2)/C(=C\c2ccccc2)CC1	5%	-27%	-7%	7%	u	-16%
CC1(C)CC(NCc2ccccc2)=CC(=S)N1	-9%	x	x	-18%	x	x
Cc1ccc(-n2c3c(cc(C(=O)NC4CCSC4=O)c2=O)C(=O)CCC3)cc1 (stereo not given)	1%	79µM*	-5%	20%	u	0%
CCCc1nnc(NC(=O)c2cc(=O)c3cc(Cl)ccc3o2)s1	-9%	1%	x	x	16%	x
